This is part of a sample that, as a whole, favours compounds with a hit. Of some 79,000 tested, about 15% had one in any assay. A number with no mark means an inactive call. Active and inactive are the calls of the source. Rule as the data show it: active = growth inhibition above about 70%; inactive = the rest.

The nature of this test: NCI Yeast Anticancer Drug Screen. Data for the mgt1 strain (AID 153). The following applies: S. cerevisiae mgt1 mutant growth inhibition, active compounds read high. The protocol:
Growth inhibition of yeast strains with defined genetic alterations is measured as a screen for potential anti-cancer activity. Selected strains with alterations in DNA damage repair or cell cycle control were exposed to compounds and growth inhibition was measured relative to vehicle treated controls. The strain used in this assay is mgt1

For `CC(C)OC(=O)Nc1ccc2nc(-c3cscn3)[nH]c2c1`, the growth inhibition is -5% (at 1.2 µM); -7% (at 3.7 µM); -15% (at 11.0 µM); 4% (at 33.0 µM); 98% (active) (at 100.0 µM).

For `CCCCCCC(O)CNCc1ccnc2ccc(OC)cc12` (stereo not given), the growth inhibition reads like this: (at 1.2 µM) 1%; (at 3.7 µM) 4%; (at 11.0 µM) 17%; (at 33.0 µM) 38%; (at 100.0 µM) 51%.

Turning to `CC(C)(C)[Si](C)(C)OCC1CCC(n2cnc3c(NC(=O)c4ccccc4)ncnc32)O1` (stereo not given), the growth inhibition was -3% (at 1.2 µM); -6% (at 3.7 µM); 0% (at 11.0 µM); 0% (at 33.0 µM); -2% (at 100.0 µM).

With `CC(=O)Nc1ccc2c(c1)-c1ccccc1C2=O`, the growth inhibition (at 1.2 µM) was -5%; the growth inhibition (at 3.7 µM) is -4%; the growth inhibition (at 11.0 µM) was -5%; the growth inhibition (at 33.0 µM) was 1%; the growth inhibition (at 100.0 µM) is 76% (active).

As to `CN(C)CCOC1(Cc2ccc(F)cc2)CCC(C(C)(C)C)CC1` (stereo not given), the growth inhibition runs as follows: (at 1.2 µM) 18%; (at 3.7 µM) 8%; (at 11.0 µM) 20%; (at 33.0 µM) 53%; (at 100.0 µM) 98% (active).

As for `O=[N+]([O-])c1cc(Cl)cnc1Br`, the growth inhibition (at 1.2 µM) is 2%; the growth inhibition (at 3.7 µM) was 1%; the growth inhibition (at 11.0 µM) was 4%; the growth inhibition (at 33.0 µM) was 12%; the growth inhibition (at 100.0 µM) was 19%.

`CC1=C(SCc2ccccc2)C(=O)c2ccccc2C1=O`: the growth inhibition was -74% (at 1.2 µM); -64% (at 3.7 µM); -51% (at 11.0 µM); 43% (at 33.0 µM); 89% (active) (at 100.0 µM).

For the molecule `O=C(Oc1ccc2c(c1)CN(Cc1ccccc1)CO2)c1ccccc1`, the growth inhibition is, setting by setting: (at 1.2 µM) -1%; (at 3.7 µM) 0%; (at 11.0 µM) 2%; (at 33.0 µM) 10%; (at 100.0 µM) 39%.

These data come from PubChem BioAssay (NCI).
